Reference: PubChem BioAssay (NCATS)
Where “and” joins values, the source holds several entries; their conditions need not be identical. Identical values can stand only once. Inconclusive results are not listed. A call without a number means that no potency is given here. Values without a mark were called inactive. Calls of active or inactive are those of the source. The call rests on the fitted dose curve; in most records, active means well fitted curve in the direction sought with a large enough effect; inconclusive means small, poorly fitted or top-dose-only effect, or another doubt; inactive means no such curve, though single readings can be large; an effect the other way counts as inactive or inconclusive.

Tests used:
[1] = qHTS of pediatric cancer cell lines to identify multiple opportunities for drug repurposing: Primary screen for NB1643 cells (AID 1347099); further: nearly all actives have a fitted effect of over 50% in size; further: potency means the concentration at half of the fitted maximal effect
Procedure, shortened: (§1)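 Phenotypic viability qHTS, 48 h compound exposure, CellTiter-Glo luminescence read-out; multi-concentration dosing so that potency and efficacy derive directly from the primary screen's curves.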

[2] = qHTS of pediatric cancer cell lines to identify multiple opportunities for drug repurposing: Primary screen for LAN-5 cells (AID 1347100); further: potency means the concentration at half of the fitted maximal effect
Procedure, shortened: (§2)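 Cells (500-1,000/well) in growth media were settled 5 h at 37 degrees C, then given compounds for 48 h. Viability was read as CellTiter-Glo luminescence. Primary runs used MIPE at 11 points (0.78 nM-46 µM) and NPC at 8 points (0.59 nM-46 µM); follow-ups used 11 points.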

[3] = qHTS of pediatric cancer cell lines to identify multiple opportunities for drug repurposing: Primary screen for BT-12 cells (AID 1347101); further: nearly all actives have a fitted effect of over 25% in size; further: potency means the concentration at half of the fitted maximal effect
Procedure, shortened: (§3)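 Cells (500-1,000/well) rested 5 h, then received compounds for 48 h; metabolically active cells were measured by CellTiter-Glo luminescence. Final concentrations spanned up to 46 µM (MIPE, 11-point) or 0.59 nM-46 µM (NPC, 8-point) in primary screens, 11-point in follow-ups.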

[4] = qHTS of pediatric cancer cell lines to identify multiple opportunities for drug repurposing: Primary screen for Rh18 cells (AID 1347102); further: nearly all actives have a fitted effect of over 65% in size
Procedure, shortened: as §2

[5] = qHTS of pediatric cancer cell lines to identify multiple opportunities for drug repurposing: Primary screen for OHS-50 cells (AID 1347103); further: nearly all actives have a fitted effect of over 40% in size; further: potency means the concentration at half of the fitted maximal effect
Procedure, shortened: as §3

[6] = qHTS of pediatric cancer cell lines to identify multiple opportunities for drug repurposing: Primary screen for RD cells (AID 1347104); further: nearly all actives have a fitted effect of over 55% in size; further: potency means the concentration at half of the fitted maximal effect
Procedure, shortened: as §1

[7] = qHTS of pediatric cancer cell lines to identify multiple opportunities for drug repurposing: Primary screen for MG 63 (6-TG R) cells (AID 1347105); further: nearly all actives have a fitted effect of over 50% in size; further: potency means the concentration at half of the fitted maximal effect
Procedure, shortened: as §1

[8] = qHTS of pediatric cancer cell lines to identify multiple opportunities for drug repurposing: Primary screen for control Hh wild type fibroblast cells (AID 1347106);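 further: series mostly up to about 46 µM; a drop in luminescence marks cytotoxicity and a rise apparent proliferation; nearly all actives have a fitted effect of over 55% in size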
Procedure, shortened: as §2

[9] = qHTS of pediatric cancer cell lines to identify multiple opportunities for drug repurposing: Primary screen for Rh30 cells (AID 1347107); further: series mostly up to about 46 µM; nearly all actives have a fitted effect of over 75% in size
Procedure, shortened: as §2

[10] = qHTS of pediatric cancer cell lines to identify multiple opportunities for drug repurposing: Primary screen for Rh41 cells (AID 1347108); further: nearly all actives have a fitted effect of over 70% in size; further: potency means the concentration at half of the fitted maximal effect;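 on activity change, negative = cytotoxic: series mostly up to about 46 µM; luminescence drop marks cytotoxic hits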
Procedure, shortened: as §1

| Compound | Potency [1] | Potency [2] | Potency [3] | Potency [4] | Potency [5] | Potency [6] | Potency [7] | Potency [8] | Potency [9] | Potency [10] | activity change, negative = cytotoxic [1] | activity change, negative = cytotoxic [2] | activity change, negative = cytotoxic [3] | activity change, negative = cytotoxic [4] | activity change, negative = cytotoxic [5] | activity change, negative = cytotoxic [6] | activity change, negative = cytotoxic [7] | activity change, negative = cytotoxic [9] | activity change, negative = cytotoxic [10] |
| --- | --- | --- | --- | --- | --- | --- | --- | --- | --- | --- | --- | --- | --- | --- | --- | --- | --- | --- | --- |
| CCCN1CCC[C@@H]2Cc3nc(N)ncc3C[C@H]21 | inactive | inactive | inactive | inactive | inactive | inactive | inactive | inactive | inactive | inactive |  |  |  |  |  |  |  |  |  |
| Cc1ccc2c(c1)C1CN(C)CCC1N2 (stereo not drawn) | inactive | inactive | inactive | inactive | inactive | inactive | inactive |  | inactive | inactive |  |  |  |  |  |  |  |  |  |
| NCC(CC(=O)O)c1ccc(Cl)cc1 (stereo not drawn) |  |  |  |  |  |  |  |  |  |  | -5.29% [at 0.597 µM] | -9.23% [at 0.597 µM] | 1.13% [at 0.745 µM] | -2.74% [at 0.597 µM] | -11.1% [at 0.73 µM] | 1.05% [at 0.597 µM] | -15.2% [at 0.597 µM] | -0.257% [at 0.597 µM] | 9.97% [at 0.597 µM] |
| CCN(CC)C(=O)N[C@@H]1C=C2c3cccc4[nH]cc(c34)C[C@@H]2N(C)C1 | inactive | inactive | inactive | inactive | inactive | inactive | inactive | inactive | inactive | inactive |  |  |  |  |  |  |  |  |  |
| Nc1ccncc1 | inactive | inactive | inactive | inactive | inactive | inactive | inactive |  | inactive | inactive |  |  |  |  |  |  |  |  |  |
| NP(N)(=O)NC(=O)c1ccc(F)cc1 | inactive | inactive | inactive | inactive | inactive | inactive | inactive |  | inactive | inactive |  |  |  |  |  |  |  |  |  |
| COc1ccc(C(CN(C)C)C2(O)CCCCC2)cc1 (stereo not drawn) | inactive | inactive | inactive | inactive | inactive | inactive | inactive |  | inactive | inactive |  |  |  |  |  |  |  |  |  |
| C[C@]12CCC(=O)C(O)=C1CC[C@@H]1[C@@H]2CC[C@]2(C)C(=O)CC[C@@H]12 | inactive | inactive | inactive | inactive | inactive | inactive | inactive | inactive | inactive | inactive |  |  |  |  |  |  |  |  |  |
| COc1ccccc1N1CCNCC1 | inactive | inactive | inactive | inactive | inactive | inactive | inactive | inactive | inactive | inactive |  |  |  |  |  |  |  |  |  |
| NCC(O)c1ccc(O)cc1 (stereo not drawn) | inactive | inactive | inactive | inactive | inactive | inactive | inactive | inactive | inactive | inactive |  |  |  |  |  |  |  |  |  |
| O=[N+]([O-])c1cc([As](=O)(O)O)ccc1O | inactive | inactive | inactive | inactive | inactive | inactive | inactive | inactive | inactive | inactive |  |  |  |  |  |  |  |  |  |
| CC[C@@H](CO)NC(=O)[C@@H]1C=C2c3cccc4[nH]cc(c34)C[C@H]2N(C)C1 | inactive | inactive | inactive | inactive | inactive | inactive | inactive | inactive | inactive | inactive |  |  |  |  |  |  |  |  |  |
| Cc1ccc(-c2nc3ccc(C)cn3c2CC(=O)N(C)C)cc1 | inactive | inactive | inactive | inactive | inactive | inactive | inactive | inactive | inactive | inactive |  |  |  |  |  |  |  |  |  |
| CC(=O)[C@H]1CC[C@H]2[C@@H]3CC[C@H]4C[C@](C)(O)CC[C@]4(C)[C@H]3CC[C@]12C | inactive | inactive | inactive | inactive | inactive | inactive | inactive | inactive | inactive | inactive |  |  |  |  |  |  |  |  |  |
| Cc1ncc(CNC(=O)N(CCCl)N=O)c(N)n1 | inactive | inactive | inactive | inactive | inactive | inactive | inactive | inactive | inactive | inactive |  |  |  |  |  |  |  |  |  |
| CCC1(C2=NCCN2)Cc2ccccc2O1 (stereo not drawn) | inactive | inactive | inactive | inactive | inactive | inactive | inactive | inactive | inactive | inactive |  |  |  |  |  |  |  |  |  |
| NN=C(N)N | inactive | inactive | inactive | inactive | inactive | inactive | inactive | inactive | inactive | inactive |  |  |  |  |  |  |  |  |  |
| O=C1NCN(c2ccccc2)C12CCN(CC1COc3ccccc3O1)CC2 (stereo not drawn) | inactive | inactive | inactive | inactive | inactive | inactive | inactive | inactive | inactive | inactive |  |  |  |  |  |  |  |  |  |
| O=c1oc2ccccc2c(O)c1C(CC(O)c1ccc(-c2ccc(Br)cc2)cc1)c1ccccc1 (stereo not drawn) | inactive | inactive | inactive | inactive | inactive | inactive | inactive | inactive | inactive | inactive |  |  |  |  |  |  |  |  |  |
| CCC(C(N)=O)N1CCCC1=O (stereo not drawn) | inactive | inactive | inactive | inactive | inactive | inactive | inactive | inactive | inactive | inactive |  |  |  |  |  |  |  |  |  |

| Compound | Potency [1] | Potency [2] | Potency [3] | Potency [4] | Potency [5] | Potency [6] | Potency [7] | Potency [8] | Potency [9] | Potency [10] | activity change, negative = cytotoxic [1] | activity change, negative = cytotoxic [2] | activity change, negative = cytotoxic [3] | activity change, negative = cytotoxic [4] | activity change, negative = cytotoxic [5] | activity change, negative = cytotoxic [6] | activity change, negative = cytotoxic [7] | activity change, negative = cytotoxic [9] | activity change, negative = cytotoxic [10] |
| --- | --- | --- | --- | --- | --- | --- | --- | --- | --- | --- | --- | --- | --- | --- | --- | --- | --- | --- | --- |
| Oc1ccccc1-c1ccccc1 | inactive | inactive | inactive | inactive | inactive | inactive | inactive | inactive | inactive | inactive |  |  |  |  |  |  |  |  |  |
| CC[N+]1(C)CCCC(OC(=O)C(O)(c2ccccc2)c2ccccc2)C1 (stereo not drawn) | inactive | inactive | inactive | inactive | inactive | inactive | inactive | inactive | inactive | inactive |  |  |  |  |  |  |  |  |  |
| CC(=O)Nc1cc([As](=O)(O)O)ccc1O | inactive | inactive | inactive | inactive | inactive | inactive | inactive | inactive | inactive | inactive |  |  |  |  |  |  |  |  |  |
| NCC1(CC(=O)O)CCCCC1 | inactive | inactive | inactive | inactive | inactive | inactive | inactive |  | inactive | inactive |  |  |  |  |  |  |  |  |  |
| CCN(C(C)=O)c1cccc(-c2ccnc3c(C#N)cnn23)c1 | inactive | inactive | inactive | inactive | inactive | inactive | inactive | inactive | inactive | inactive |  |  |  |  |  |  |  |  |  |
| CC(C)NCC(O)c1ccccc1Cl (stereo not drawn) | inactive | inactive | inactive | inactive | inactive | inactive | inactive | inactive | inactive | inactive |  |  |  |  |  |  |  |  |  |
| CN1CCN(C(=O)O[C@H]2c3nccnc3C(=O)N2c2ccc(Cl)cn2)CC1 | inactive | inactive | inactive | inactive | inactive | inactive | inactive | inactive | inactive | inactive |  |  |  |  |  |  |  |  |  |
| N[C@@H](Cc1ccc(Oc2cc(I)c(O)c(I)c2)c(I)c1)C(=O)O | inactive | inactive | inactive | inactive | inactive | inactive | inactive | inactive | inactive | inactive |  |  |  |  |  |  |  |  |  |
| C=CCN1CC[C@]23c4c5ccc(O)c4O[C@H]2C(=O)CC[C@@]3(O)[C@H]1C5 | inactive | inactive | inactive | inactive | inactive | inactive | inactive | inactive | inactive | inactive |  |  |  |  |  |  |  |  |  |
| CC1NCCOC1c1ccccc1 (stereo not drawn) | inactive | inactive | inactive | inactive | inactive | inactive | inactive | inactive | inactive | inactive |  |  |  |  |  |  |  |  |  |
| CNCC(O)c1ccc(O)cc1 (stereo not drawn) | inactive | inactive | inactive | inactive | inactive | inactive | inactive | inactive | inactive | inactive |  |  |  |  |  |  |  |  |  |
| C#CCN(C)[C@H](C)Cc1ccccc1 | inactive | inactive | inactive | inactive | inactive | inactive | inactive | inactive | inactive | inactive |  |  |  |  |  |  |  |  |  |
| CCCC1CCCCN1 (stereo not drawn) | inactive | inactive | inactive | inactive | inactive | inactive | inactive | inactive | inactive | inactive |  |  |  |  |  |  |  |  |  |
| CCOP(=S)(OCC)Oc1cc(C)nc(C(C)C)n1 | inactive | inactive | inactive | inactive | inactive | inactive | inactive | inactive | inactive | inactive |  |  |  |  |  |  |  |  |  |
| CCCN1CCC[C@@H]2Cc3[nH]ncc3C[C@H]21 | inactive | inactive | inactive | inactive | inactive | inactive | inactive | inactive | inactive | inactive |  |  |  |  |  |  |  |  |  |
| C#CCOC(C(=O)OCCN(C)C)(c1ccccc1)c1ccccc1 | inactive | inactive | inactive | inactive | inactive | inactive | inactive | inactive | inactive | inactive |  |  |  |  |  |  |  |  |  |
| CN(C)CCc1ccc(O)cc1 | inactive | inactive | inactive | inactive | inactive | inactive | inactive |  | inactive | inactive |  |  |  |  |  |  |  |  |  |
| CC(C)(N)Cc1ccc(Cl)cc1 | inactive | inactive | inactive | inactive |  | inactive | inactive |  | inactive | inactive |  |  |  |  |  |  |  |  |  |
| O=C(NC(O)C(Cl)(Cl)Cl)NC(O)C(Cl)(Cl)Cl (stereo not drawn) | inactive | inactive | inactive | inactive | inactive | inactive | inactive |  | inactive | inactive |  |  |  |  |  |  |  |  |  |
| Fc1ccc(C(OCCN2CCN(CCCc3ccccc3)CC2)c2ccc(F)cc2)cc1 | 13.2 µM (active) | 16.6 µM (active) and 8.41 µM (active) | 21.7 µM (active) and 24.6 µM (active) |  | 10.9 µM (active) and 15.5 µM (active) | 26.4 µM (active) and 23.7 µM (active) | 21.1 µM (active) | inactive |  | 20.9 µM (active) |  |  |  |  |  |  |  |  |  |
